Experimental data reported in PubChem BioAssay.
Unmarked numbers belong to inactive results. Active and inactive are the calls of the source. No stated cut-off is given here; in the data, active means inhibition above about 33%; inactive means the rest.

Experiment: VP16 transactivation reporter inhibitors, counter-screen for LRH-1 inverse agonist project, cell-based, luminescence, high throughput (AID 651615)
Conditions: Gal4-VP16 luciferase reporter cells, at 3.6 µM, stronger effect = higher value

Structure (SMILES)	inhibition
CCCOc1ccc(Cn2cnc3ccccc32)cc1	27.3%
O=C(Cn1cc(COc2ccc(C(=O)c3ccccc3)cc2)nn1)c1ccc(O)cc1	59.6% (active)
COc1ccccc1N1CCN(C(=O)C2c3ccccc3Oc3ccccc32)CC1	39.4% (active)
CS(=O)(=O)N1CCc2cc(-c3csc(NC(=O)Cc4cccs4)n3)ccc21	42.8% (active)
C=CC[n+]1c(-c2ccc(Cl)cc2Cl)csc1Nc1c(C)n(C)n(-c2ccccc2)c1=O	27.5%
O=C(Nc1cccc2ncccc12)c1ccc([N+](=O)[O-])o1	-17.5%
COc1cc(/C=C2/SC(=Nc3ccc(O)cc3)NC2=O)ccc1O	-31.2%
N#CCc1ccc(OCCCN2CCC(C(O)(c3ccccc3)c3ccccc3)CC2)cc1	12.4%
CCn1c2ccccc2c2cc(/C=N/n3c(-c4cc(C)[nH]n4)n[nH]c3=S)ccc21	7.75%
Cc1onc(-c2c(F)cccc2Cl)c1C(=O)Nc1cccc2nsnc12	27.2%
COc1ccc(O)c(/C=N/Nc2nc(Nc3ccccc3)nc(-n3nc(C)cc3C)n2)c1	-35.4%
COc1ccccc1N1CCN(C(=O)CSc2nc3ccccc3o2)CC1	-19.8%
Cc1cccc(NC(=O)CSc2nc3[nH]ncc3c(=O)[nH]2)c1C	-4.74%
Cc1cc2ccccn2c1C(=O)c1cccc([N+](=O)[O-])c1	-4.87%
CCc1ccccc1NC(=O)CSc1nnc([C@@H](NC(=O)OC(C)(C)C)C(C)C)o1	0.4%
Nc1ccc(Nc2ccncc2[N+](=O)[O-])cc1	15.7%
COc1cc(OC)cc(C(=O)N[C@H](C(=O)OCC(=O)Nc2ccc3c(c2)OCO3)C(C)C)c1	-4.48%
N#Cc1cc([N+](=O)[O-])ccc1NC(=O)COC(=O)C1CCC(=O)N1 (stereo not given)	-3.83%
c1ccc2c(c1)C1=NCCN1c1ccccc1-2	87.8% (active)
CC(Oc1ccc(S(=O)(=O)N2CCCC2)cc1[N+](=O)[O-])C(=O)NC(C)c1ccccc1 (stereo not given)	1.83%

Structure (SMILES)	inhibition
CCCCc1c(O)nc(SCC(=O)Nc2ccc3c(c2)CCC3)[nH]c1=O	0.43%
COc1cc(C)c(C(=O)Oc2cc(C)c(C(=O)O)c(O)c2C)c(O)c1C	-10.6%
O=C(c1cc(-c2ccco2)nc2ccccc12)N(Cc1nnc(-c2ccc(Cl)cc2)o1)C1CC1	-2.77%
COc1ccc(OC)c(C2=NS(=O)(=O)N(C)C(C(=O)Nc3ccc(C(C)=O)cc3)=C2)c1	-9.42%
NNC(=O)C(Cc1ccc(O)cc1)N1Cc2ccccc2C1=O (stereo not given)	1.55%
CC1(C)Cc2ccccc2/C(=C/C(=O)c2ccccc2)N1	15.6%
COc1ccc(NC(=O)CSc2nnc(Cc3ccccc3)c(=O)n2N)c(OC)c1	5.51%
Cc1ccc(NNC(N)=S)cc1Cl	1.11%
CC1(C(=O)NCc2ccco2)Cc2c(-c3cccc(C(N)=O)c3)ccnc2O1 (stereo not given)	-9.28%
C/C(CC1CC(C)(C)OC1=O)=N/Nc1nc(-c2ccccc2)cs1 (stereo not given)	-29.5%
CCN(CC)CC(=O)Nc1ccc(-c2nc3cc(NC(=O)CN(CC)CC)ccc3o2)cc1	-0.95%
CCOc1ccc(CCNC(=O)COC(=O)COc2ccc(Br)cc2)cc1OCC	4.38%
Cc1ccc(S(=O)(=O)NCc2ccncc2)c(C)c1C	53.4% (active)
O=C(NCC1CCCO1)c1ccc(NC(=O)c2cccc([N+](=O)[O-])c2)cc1 (stereo not given)	-2.03%
CCOc1ccc(OCCN2C(=O)NC(Cc3c[nH]c4ccccc34)C2=O)cc1 (stereo not given)	4.66%
O=C(CN1CCN(S(=O)(=O)c2cc(Cl)ccc2Cl)CC1)Nc1ccc2c(c1)OCCO2	-3.13%
CS/C(=C\[N+](=O)[O-])Nc1ccc(OC(F)(F)F)cc1	9.63%
CCCNC(=O)c1sc2c(c1C(=O)Nc1ccccn1)CCCC2	14.3%
CC(=O)Nc1ccc(NC(=O)CSc2nnnn2C2CCCCC2)cc1	-1.05%
CN(C)C(=O)Cn1c(SCC(=O)Nc2ccc3c(c2)OCO3)nc2ccccc21	-0.46%
